Test results published in PubChem BioAssay (NCI).
Values joined by “and” are separate entries in the source; they are usually repeats but may differ in a detail not shown here. Identical values can stand only once. Compounds without any hit were thinned out: in the full panel of roughly 83,000, 20% have a hit.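 Cell lines were cultured in 96-well plates, exposed to a single compound concentration, and assessed for percent growth 48 hours later.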 A number with no mark means an inactive call. Active and inactive are the calls of the source. The calls were made as follows: active = growth percent below 10; inactive = the rest.

What was measured:
Assay in all cases: NCI-60 one-dose screen, 48 h (100 = growth as untreated, 0 = no growth, -100 = all killed)
Details in all cases: 10 µM unless noted
SK-MEL-2 melanoma = test system: SK-MEL-2 melanoma
EKVX NSCLC = test system: EKVX NSCLC
SN12C renal = test system: SN12C renal
UO-31 renal = test system: UO-31 renal
TK-10 renal = test system: TK-10 renal
ACHN renal = test system: ACHN renal
CAKI-1 renal = test system: CAKI-1 renal
A498 renal = test system: A498 renal
HL-60(TB) leukemia = test system: HL-60(TB) leukemia
CCRF-CEM leukemia = test system: CCRF-CEM leukemia
MOLT-4 leukemia = test system: MOLT-4 leukemia
RPMI-8226 leukemia = test system: RPMI-8226 leukemia
OVCAR-8 ovarian = test system: OVCAR-8 ovarian
OVCAR-5 ovarian = test system: OVCAR-5 ovarian
SK-OV-3 ovarian = test system: SK-OV-3 ovarian
IGROV1 ovarian = test system: IGROV1 ovarian
OVCAR-3 ovarian = test system: OVCAR-3 ovarian
HS 578T breast = test system: HS 578T breast
SR leukemia = test system: SR leukemia
OVCAR-4 ovarian = test system: OVCAR-4 ovarian

Row | Structure (SMILES) | growth (SK-MEL-2 melanoma) | growth (EKVX NSCLC) | growth (SN12C renal) | growth (UO-31 renal) | growth (TK-10 renal) | growth (ACHN renal) | growth (CAKI-1 renal) | growth (A498 renal) | growth (HL-60(TB) leukemia) | growth (CCRF-CEM leukemia) | growth (MOLT-4 leukemia) | growth (RPMI-8226 leukemia) | growth (OVCAR-8 ovarian) | growth (OVCAR-5 ovarian) | growth (SK-OV-3 ovarian) | growth (IGROV1 ovarian) | growth (OVCAR-3 ovarian) | growth (HS 578T breast) | growth (SR leukemia) | growth (OVCAR-4 ovarian)
1 | O=P(O)(Nc1ccccc1)Nc1ccccc1 | 134% | 80.6% | 99.9% | 81.7% | 106% | 95.9% | 77.2% | 89.3% | 74% | 99.3% | 43.6% | 91.8% | 103% | 90.1% | 110% | 90.6% | 94.4% | 94.5% |  | 
2 | Nc1nc(=S)nc(N)[nH]1 | 101% | 92.9% | 80.5% | 74.1% | 136% | 103% | 101% | 98.4% | 92.6% |  | 90.4% |  | 104% | 89.1% | 102% | 87.6% |  |  | 71.3% | 
3 | C=CCOC(=O)C(Br)CC (configuration not stated) | 106% | 107% | 111% | 94.6% | 103% | 100% | 101% | 90.4% | 101% | 107% |  | 112% | 106% | 113% | 105% | 115% | 105% |  |  | 108%
4 | Nc1c(Cl)c(Cl)nc(C(=O)O)c1Cl | 92.5% | 86.5% | 93.6% | 71.1% | 99.2% | 88.2% | 90.1% | 138% | 62.8% |  | 70.2% | 123% | 94.2% | 111% | 99.9% | 29.9% | 107% | 104% |  | 95.4%
5 | C[C@]12CCc3sc(Nc4ccc(O)cc4)nc3C1=CC[C@@H]1[C@@H]2CC[C@]2(C)C(=O)CC[C@@H]12 | 72.5% | 98% | 30.4% | -48.8% (active) | 22.8% | -17.3% (active) | 47.1% | 101% | 8.98% (active) | 8.33% (active) |  | -24.5% (active) | 35.9% | 117% | 108% | 13.1% | -31.7% (active) |  | 9.6% (active) | 57.1%
6 | C[Se]/C=C1/C(=O)N(c2c(Cl)cccc2Cl)c2ccccc21 | 51.1% | 24% | -35.7% (active) | -96.5% (active) | 11.6% | 30.1% | 2.44% (active) | 11.5% |  | 10.2% | 10.2% | 2.93% (active) | -15.2% (active) | 28.7% | 61.5% | 44.7% | 20.3% | 13% | 2.07% (active) | 34.3%
7 | CC(=O)OC1CC2(O)C(CCC3(C)C(c4ccc(=O)oc4)CCC32O)C2(C)CCC(OC3OC(CO)C(O)C(O)C3O)C=C12 (configuration not stated) | -23.2% (active) | -89.1% (active) | -6.05% (active) | -80.8% (active) | -92.3% (active) | -79.8% (active) | -93.5% (active) | -33.8% (active) | -46.1% (active) | -25.1% (active) |  | -23.3% (active) | -55.6% (active) | -73.5% (active) | -13.9% (active) | -26.5% (active) | -100% (active) | -11.3% (active) | -15.3% (active) | -64.4% (active)
8 | CC[C@H](C)[C@H](NC(=O)CN(C)C)C(=O)N(C)[C@H](C[C@@H](OC(C)=O)c1nc(C(=O)NC23C4C5C2C2C3C4C52C(=O)OC)cs1)C(C)C (some centres not stated) | 34% | 40.4% | 31.8% | 54.9% | 57.7% | 42.6% | 44.8% | -1.71% (active) | -26.5% (active) | 6.24% (active) |  | 20.1% | 21.6% | 71.4% | 35.1% | 36.3% | -34% (active) | 19.8% | 10.4% | 
9 | O=C(NC1=NCC[Se]1)c1ccccc1O | 83% | 73% | 68.4% | 17.8% | 56.7% | 79.8% | 50.8% | 88.5% | 58.8% | 21.8% |  | 64.8% | 47.4% | 53.3% | 135% | -8.34% (active) | 69.8% | 35.5% |  | 71.1%
10 | O=C1CN2CCC1CC2 | 101% | 109% | 106% | 84.6% | 106% | 101% | 103% | 72.2% | 94% |  | 100% | 109% | 106% | 101% | 105% |  | 107% |  | 100% | 109%
11 | NC(=O)c1c(Br)c(Br)c(Br)c(Br)c1C(=O)O (tested in a mixture with another compound) | 101% and 113% | 108% and 99.9% | 87.8% and 93.3% | 72.4% and 51.5% | 122% and 123% | 92.7% and 101% | 92.8% and 97.5% | 113% | 85% and 68.2% | 35.5% and 79.4% |  | 101% and 97.9% | 97.5% and 96.6% | 94.5% and 97.3% | 113% and 102% | 124% and 110% | 111% and 112% | 114% and 115% | 52.6% and 86.2% | 
12 | COc1c(O)cc2c(c1OC)-c1ccc(SC)c(=O)cc1C(NC(C)=O)CC2 (configuration not stated) | 59.8% | 41.9% | 48.7% | 16.2% | 48.7% | 3.04% (active) | 19.3% | 7.2% (active) | -32.6% (active) |  | 9.41% (active) | 0.467% (active) |  | 41.9% | 35.2% | -44.2% (active) | -34.3% (active) | 16% | 5.8% (active) | 16.8%
13 | COCC1OC2OC3C(COC)OC(OC4C(COC)OC(OC5C(COC)OC(OC6C(COC)OC(OC7C(COC)OC(OC8C(COC)OC(OC1C(O)C2O)C(O)C8O)C(O)C7O)C(O)C6O)C(O)C5O)C(O)C4O)C(O)C3O (configuration not stated) (tested in a mixture with another compound) | 65.7% | 105% | 97.6% | 97.3% | 146% | 107% | 102% | 111% | 132% |  | 99.6% |  | 114% | 104% | 117% |  | 119% | 105% | 91.3% | 111%
14 | COc1ccc(N(CC(=O)NCCC[Te]c2ccccc2)C(=O)c2ccccc2)cc1 | 101% | 2.14% (active) | 19.9% | 12.9% | 97.7% | 87.7% | 84.9% | 16.1% | 36.9% | 15.1% | 17.9% | 22.5% | 14.2% | 33.4% | 1.16% (active) | 15.4% | 95.9% | 32.4% |  | 99%
15 | C[C@]12CC[C@@H](OC(=O)N(CCCl)N=O)C[C@@H]1CC[C@@H]1[C@@H]2CC[C@]2(C)C(=O)CC[C@@H]12 | 37.8% | 59.8% | 43% | 49.9% | 81.8% | 21.7% | 20.7% | -10.1% (active) | -21.8% (active) | 26.6% | 29.1% | 21.7% | 58.1% | 114% | 21.2% |  | 64.1% | 81.6% |  | 73%
